PubChem BioAssay AID743395 (Broad Institute, 2014)
Among all 1,200 compounds or so, about 480 (40%) were called active. So high a share suggests a set chosen from earlier hits. Only a sample is shown. Results with a measured potency or affinity are listed apart. Unmarked numbers belong to inactive results. The rule behind the calls is not given here.

Assay: viability loss in human hepatoma cells – cell-based, CellTiter-Glo luminescence, cherry-pick, set 2, cytotoxicity control, dose response (AID 743395);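 note: 0% = neutral control wells and -100% = positive control wells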
Details: HepG2 viability, CellTiter-Glo ATP luminescence, 72 h; series mostly up to 26 µM; activity change, negative = cytotoxicity: at the top concentration

Row | SMILES | activity change, negative = cytotoxicity
1 | O=S(=O)(Cc1ccccc1)N1CCCCN2[C@H](C1)[C@@H](c1ccc(C#Cc3ccccc3)cc1)[C@@H]2CO | -21.4%
2 | OC[C@H]1[C@H](c2ccc(C#CC3(O)CCCC3)cc2)[C@H]2CN(Cc3ccccc3F)CCCCN21 | -17.8%
3 | COc1ccc(C#Cc2ccc([C@H]3[C@H]4CN(C(=O)c5ccncc5)CCCCN4[C@H]3CO)cc2)cc1 | -22.7%
4 | C[C@]12C=CC(=O)C=C1CC[C@@H]1C2[C@@H](O)C[C@@]2(C)C1CC[C@]2(O)C(=O)COC(=O)CCC(=O)O (stereo partly specified) | -0.286%
5 | Nc1nn(-c2ccccc2)c(N)c1N=Nc1cccc(F)c1 | -13.9%
6 | CCN(C(=O)COc1ccc2ccc(=O)oc2c1)C1CCCCC1 | -7.77%
7 | CC(C)Nc1nc(Nc2ccc(Cl)cc2F)c2sccc2n1 | -18%
8 | COc1cc(C(=O)N2CCC(C(N)=O)CC2)ccc1OCc1c(C)noc1C | -3.78%
9 | Cc1noc(C)c1COc1ccc(C(=O)N2CCN(S(=O)(=O)c3ccc(F)cc3)CC2)cc1 | -4.3%
10 | CCOC(=O)c1c(NC(=O)CN2C(=O)NC3(CCC(C)CC3)C2=O)sc(C)c1CC (stereo unspecified) | 3.65%
11 | CC(Oc1ccccc1Cl)C(=O)Nc1ccc(S(=O)(=O)Nc2nccs2)cc1 (stereo unspecified) | -13.9%
12 | CCCCCCCCCC(=O)OCC(O)CO (stereo unspecified) | 3.56%
13 | O=C(CSc1nnc(Cn2c(=O)sc3ccccc32)n1-c1ccccc1)NCc1ccco1 | -0.55%
14 | Cc1cccc(COc2ccccc2C(=O)NC2CCC(O)CC2)c1 (stereo unspecified) | -4.57%
15 | Cc1csc2sc(-c3ccnc(SCC(=O)NCc4ccccc4)n3)c(C)c12 | -12.3%
16 | CC(C)C#Cc1ccc([C@@H]2[C@@H](CO)N3C(=O)CN(S(=O)(=O)c4ccccc4)C[C@@H]23)cc1 | -4.65%
17 | CCC(=O)N1[C@H](CN(CC)C(C)=O)[C@@H](c2ccc(-c3ccccc3)cc2)[C@@H]1CO | 1.41% [at 23.5 µM]
18 | CN(C[C@@H]1N[C@H](CO)[C@H]1c1ccccc1)C(=O)c1ccccn1 | 1.53%
19 | CNC(=O)CC1C(=O)N(c2ccc(F)cc2)C(=S)N1NC(=O)c1ccc(Cl)cc1 (stereo unspecified) | -23.1%
20 | C[C@H]1CCCCO[C@@H](CN(C)C(=O)Nc2ccc(C(F)(F)F)cc2)[C@@H](C)CN([C@@H](C)CO)C(=O)c2cc(NC(=O)Nc3ccc4c(c3)OCO4)ccc2O1 | -1.27%
21 | C[C@H]1CCCCO[C@@H](CN(C)C(=O)C2CCCCC2)[C@@H](C)CN([C@@H](C)CO)C(=O)c2cc(NC(=O)Nc3ccc(C(F)(F)F)cc3)ccc2O1 | -1.26% [at 23.5 µM]

Row | SMILES | activity change, negative = cytotoxicity
22 | C[C@H]1CCCCO[C@@H](CN(C)C(=O)Nc2ccc(C(F)(F)F)cc2)[C@@H](C)CN([C@@H](C)CO)C(=O)c2cc(NC(=O)Nc3ccc(F)cc3)ccc2O1 | 14.7%
23 | C[C@H](CO)N1C[C@H](C)[C@@H](CN(C)C(=O)Nc2ccc(C(F)(F)F)cc2)OCCCC[C@H](C)Oc2ccc(NC(=O)Nc3ccc(F)cc3)cc2C1=O | -21%
24 | C[C@H]1CCCCO[C@H](CN(C)C(=O)Nc2ccc(C(F)(F)F)cc2)[C@@H](C)CN([C@@H](C)CO)C(=O)c2cc(NC(=O)Nc3ccc(F)cc3)ccc2O1 | -0.6%
25 | C[C@@H]1CN([C@@H](C)CO)C(=O)c2cccc(NC(=O)NC3CCCCC3)c2O[C@@H]1CN(C)Cc1ccc(Cl)c(Cl)c1 | 5.25%
26 | C[C@H]1CN([C@@H](C)CO)S(=O)(=O)c2ccc(/C=C/c3ccccc3)cc2O[C@@H]1CN(C)C(=O)Nc1ccc(F)cc1 | -1.73%
27 | Cn1cnc2nc[nH]c2c1=S | 1.09%
28 | Cc1ccc(NC(=O)COc2ccc(Br)cc2CO)cc1S(=O)(=O)N1CCOCC1 | 5.44%
29 | CCc1nc(C)cn1S(=O)(=O)c1ccc2c(c1)OCCO2 | 23%
30 | CCCCC(=NCCc1c(C)[nH]c2ccccc12)C1=C(O)CC(c2ccccc2)CC1=O (stereo unspecified) | -16.5%
31 | COC(=O)c1[nH]c2c(c1C)C(=O)CC(c1cccc(OC)c1)C2 (stereo unspecified) | -9.76%
32 | O=C(Cc1ccccn1)NCC[C@H]1CC[C@@H](NC(=O)Nc2ccc(C(F)(F)F)cc2)[C@@H](CO)O1 | 8.05%
33 | Cc1ccc(S(=O)(=O)N(Cc2cc3ccccc3[nH]c2=O)c2cccc(C)c2)cc1 | 1.26%
34 | C=CC(C)(C)c1[nH]cnc1/C=C1\NC(=O)C(C(C)C)NC1=O (stereo unspecified) | -24.7%
35 | O=C(Cc1ccc(Cl)cc1)OCC(=O)c1ccc[nH]1 | -6.25%
36 | Cc1ccc(CN(C)CC(=O)Nc2cccc([N+](=O)[O-])c2)o1 | -15.2%
37 | CCCCN(C(=O)c1cc(S(=O)(=O)N2CCCCC2)ccc1Cl)c1c(N)n(CC(C)C)c(=O)[nH]c1=O | -14.3%
38 | O=C(C[C@H]1CC[C@@H]2[C@H](COC[C@@H](O)CN2S(=O)(=O)c2ccccc2)O1)Nc1ccc(-c2ccccc2)cc1 | -22.6%
39 | CN1C(=O)c2cc(NC(=O)Cc3ccccc3)ccc2OC[C@@H]2O[C@H](CC(=O)NCc3ccc(Cl)cc3)CC[C@H]21 | -16%
40 | COc1ccc(NC(=O)CSc2nnc(Cc3cccs3)n2C)cc1 | -0.153%
41 | CCCCn1cnc2c(c(CC#N)nn2-c2ccccc2)c1=N | 0.565%
